Results: the supplement of paper PMC7411054
Where a name gives a salt, the structure may show the parent alone.

Tests used:
Details in all cases: treatment time: 24 h
[1] = tested on: A549-ACTB-RAB5A; assay: lowest phenotypically active concentration; higher = less potent
How it was run: (§1)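 After 24 h at 0.3, 1, 3 or 9 µM, with four wells per treatment, fifteen gene-edited A549, HepG2 and WPMY1 reporter lines carrying BFP, GFP and RFP/FusionRed were imaged live. Each well's live-cell features were expressed relative to solvent control wells. Deviation required ≥3 of 4 wells past the 95th percentile of control Euclidean distances, and reproducibility a median replicate Pearson correlation over the 95th percentile of non-replicates. Phenotypic activity rested on both.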

[2] = tested on: A549-CANX-COX4; assay: as above
How it was run: as §1

[3] = tested on: A549-GM130-SQSTM1; assay: as above
How it was run: as §1

[4] = tested on: A549-TP53BP1-CLTA; assay: as above
How it was run: as §1

[5] = tested on: A549-TUBA1B-RELA; assay: as above
How it was run: as §1

[6] = tested on: HepG2-GM130-SQSTM1; assay: as above
How it was run: as §1

[7] = tested on: A549-ACTB-RAB5A; assay: phenotypically active (imaging signature differs from DMSO and reproducible) at any of 0.3-9 uM (binary (1 = active, 0 = inactive)); higher = active
How it was run: as §1

[8] = tested on: A549-CANX-COX4; assay: as above
How it was run: as §1

[9] = tested on: A549-GM130-SQSTM1; assay: as above
How it was run: as §1

[10] = tested on: A549-TP53BP1-CLTA; assay: as above
How it was run: as §1

[11] = tested on: A549-TUBA1B-RELA; assay: as above
How it was run: as §1

[12] = tested on: HepG2-ACTB-RAB5A; assay: as above
How it was run: as §1

[13] = tested on: HepG2-CANX-COX4; assay: as above
How it was run: as §1

[14] = tested on: HepG2-GM130-SQSTM1; assay: as above
How it was run: as §1

[15] = tested on: HepG2-TP53BP1-CLTA; assay: as above
How it was run: as §1

[16] = tested on: HepG2-TUBA1B-RELA; assay: as above
How it was run: as §1

[17] = tested on: WPMY1-CANX-COX4; assay: as above
How it was run: as §1

[18] = tested on: WPMY1-GM130-SQSTM1; assay: as above
How it was run: as §1

[19] = tested on: WPMY1-TP53BP1-CLTA; assay: as above
How it was run: as §1

[20] = tested on: WPMY1-TUBA1B-RELA; assay: as above
How it was run: as §1

Nc1nc(Cl)nc2c1ncn2[C@H]1C[C@H](O)[C@@H](CO)O1 [cladribine]
active: phenotypically active [7] 1 | phenotypically active [8] 1 | phenotypically active [9] 1 | phenotypically active [10] 1 | phenotypically active [11] 1 | phenotypically active [12] 1 | phenotypically active [13] 1 | phenotypically active [14] 1 | phenotypically active [15] 1 | phenotypically active [16] 1 | phenotypically active [17] 1 | phenotypically active [18] 1 | phenotypically active [19] 1 | phenotypically active [20] 1
3 µM: lowest phenotypically active concentration [1] | lowest phenotypically active concentration [4]
≤ 0.3 µM: lowest phenotypically active concentration [6]
1 µM: lowest phenotypically active concentration [2] | lowest phenotypically active concentration [3] | lowest phenotypically active concentration [5]

Nc1nccc2c1ncn2[C@@H]1C=C(CO)[C@@H](O)[C@H]1O [3-Deazaneplanocin A hydrochloride]
active: phenotypically active [7] 1 | phenotypically active [8] 1 | phenotypically active [9] 1 | phenotypically active [10] 1 | phenotypically active [11] 1 | phenotypically active [12] 1 | phenotypically active [13] 1 | phenotypically active [14] 1 | phenotypically active [15] 1 | phenotypically active [16] 1 | phenotypically active [17] 1 | phenotypically active [18] 1 | phenotypically active [19] 1 | phenotypically active [20] 1
3 µM: lowest phenotypically active concentration [3] | lowest phenotypically active concentration [5]
1 µM: lowest phenotypically active concentration [2] | lowest phenotypically active concentration [6]
≤ 0.3 µM: lowest phenotypically active concentration [1] | lowest phenotypically active concentration [4]

Cc1ccc(-n2nc(C(C)(C)C)cc2NC(=O)Nc2ccc(OCCN3CCOCC3)c3ccccc23)cc1
3 µM: lowest phenotypically active concentration [1] | lowest phenotypically active concentration [3] | lowest phenotypically active concentration [5] | lowest phenotypically active concentration [6]
9 µM: lowest phenotypically active concentration [2] | lowest phenotypically active concentration [4]
active: phenotypically active [7] 1 | phenotypically active [8] 1 | phenotypically active [9] 1 | phenotypically active [10] 1 | phenotypically active [11] 1 | phenotypically active [12] 1 | phenotypically active [13] 1 | phenotypically active [14] 1 | phenotypically active [15] 1 | phenotypically active [16] 1 | phenotypically active [17] 1 | phenotypically active [18] 1 | phenotypically active [19] 1 | phenotypically active [20] 1

COc1cccc(-c2cc(F)ccc2[C@H]2Cc3nc(N)nc(C)c3C(=O)N2)n1
active: phenotypically active [7] 1 | phenotypically active [8] 1 | phenotypically active [9] 1 | phenotypically active [10] 1 | phenotypically active [11] 1 | phenotypically active [12] 1 | phenotypically active [13] 1 | phenotypically active [14] 1 | phenotypically active [15] 1 | phenotypically active [16] 1 | phenotypically active [17] 1 | phenotypically active [18] 1 | phenotypically active [19] 1 | phenotypically active [20] 1
≤ 0.3 µM: lowest phenotypically active concentration [1] | lowest phenotypically active concentration [2] | lowest phenotypically active concentration [3] | lowest phenotypically active concentration [4] | lowest phenotypically active concentration [5] | lowest phenotypically active concentration [6]

CCc1cccc(CC)c1NC(=O)N1Cc2[nH]nc(NC(=O)c3ccc(N4CCN(C)CC4)cc3)c2C1
active: phenotypically active [7] 1 | phenotypically active [8] 1 | phenotypically active [9] 1 | phenotypically active [10] 1 | phenotypically active [11] 1 | phenotypically active [12] 1 | phenotypically active [13] 1 | phenotypically active [14] 1 | phenotypically active [15] 1 | phenotypically active [16] 1 | phenotypically active [17] 1 | phenotypically active [18] 1 | phenotypically active [19] 1 | phenotypically active [20] 1
≤ 0.3 µM: lowest phenotypically active concentration [1] | lowest phenotypically active concentration [6]
1 µM: lowest phenotypically active concentration [3] | lowest phenotypically active concentration [5]
3 µM: lowest phenotypically active concentration [2] | lowest phenotypically active concentration [4]
